Screens: PubChem, several laboratories
In the library only some 4.4% were active in any assay of this set; here they are far more common.
TIM10 inh = growth inhibitors of TIM10 yeast strain | S. cerevisiae TIM10 strain growth, BacTiter-Glo luminescence, 24 h | inhibition, % at 10 µM | hit rate 1.4% among 330,000 | AID 463195;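 active = inhibition of 40% or more at the single tested concentration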;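 note: wild-type TIM10 isogenic control strain grown at permissive 25 °C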
tim10-1 inh = tim10-1 yeast growth inhibition; S. cerevisiae tim10-1 ts strain growth, BacTiter-Glo, 24 h; inhibition, % at 20 µM; hit rate 2.2% among 330,000;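 active = inhibition of at least 40%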;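 note: mutant grown at 25 °C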
PfHsp90 yeast 2 = reduces growth (ATP signal) of yeast expressing P. falciparum Hsp90 | S. cerevisiae expressing PfHsp90, BacTiter-Glo ATP, 48 h; yeast lacking PDR1 and PDR3 efflux regulators | inhibition, % at 9.4 µM | hit rate 0.32% among 310,000 | AID 504621;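 active = every replicate shows inhibition above about 80%, whatever the replicate mean, limit read from the data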
tim23-1 inh = tim23-1 yeast growth inhibition; S. cerevisiae tim23-1 growth, BacTiter-Glo luminescence, 24 h; inhibition, % at 20 µM; hit rate 1.3% among 330,000;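 active = growth inhibition of the mutant yeast at or above 50%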;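 note: temperature-sensitive mutant grown at 25 °C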
SKKanGAS inh = inhibitors of SKKanGAS S. pyogenes growth in kanamycin (SK-promoter or general growth effect). inhibition, % at 7.5 µM. AID 1662. BacTiter-Glo, 6 h. hit rate 1.3% among 300,000;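 active = mean replicate score, as percent of positive control median, at least 50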;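 note: strain carries kanamycin resistance gene driven by streptokinase promoter and grows in 40 µg/ml kanamycin; loss of luminescence reflects streptokinase promoter inhibition or plain growth inhibition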
tim10-1 conf = tim10-1 yeast growth inhibition, confirmed. hit rate 56% among 7,400. shares compounds with tim10-1 inh. inhibition, % at 20 µM. S. cerevisiae tim10-1 ts strain growth, BacTiter-Glo, 24 h. AID 463213;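 active = inhibition of yeast growth at or above a set limit in either of two repeat tests at 20 µM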;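 note: tim10-1 mutant grown at permissive 25 °C to find synthetic lethal compounds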
TIM10 conf = TIM10 yeast growth inhibition, confirmed | AID 463215 | shares compounds with TIM10 inh | inhibition, % at 10 µM | hit rate 63% among 4,600 | S. cerevisiae tim10 strain growth, BacTiter-Glo luminescence, 24 h;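 active = inhibition of yeast growth at or above a set limit in either of two replicates at 10 µM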; note: this counterscreen used the strain with wild-type TIM10
Large screens that a line does not name were inactive (follow-up assays come after a bar, where shown).

Cc1cc(/C=N/n2c(COc3ccccc3C)nc3ccccc3c2=O)c(O)c([N+](=O)[O-])c1	TIM10 inh 43.4, tim10-1 inh 40.7, SKKanGAS inh 51.9 | tim10-1 conf inactive | TIM10 conf inactive
CCOC(=O)c1c(NC(C)=O)sc2c(O)cccc12	TIM10 inh 50, tim10-1 inh 45 | tim10-1 conf inactive | TIM10 conf 38
O=C(Nc1ccc(OC(F)F)cc1)Nc1cccc(C(F)(F)F)c1	TIM10 inh 63, tim10-1 inh 57, SKKanGAS inh 59 | tim10-1 conf 51 | TIM10 conf 52
c1coc(C2=Nc3cccc4cccc(c34)N2)c1	TIM10 inh 48.7, tim10-1 inh 47.4 | tim10-1 conf inactive | TIM10 conf inactive
CC(C)Cn1c(=S)[nH]c2cc(Cl)ccc21	TIM10 inh 50, tim10-1 inh 43 | tim10-1 conf inactive | TIM10 conf inactive
NC(=O)CC1C(=O)N(c2ccccc2)C(=S)N1NC(=O)c1ccccc1 (stereo not drawn)	none
Cc1ccc(S(=O)(=O)N2CCN(C(=O)COC(=O)/C=C/c3cccc([N+](=O)[O-])c3)CC2)c(C)c1	none (no result: TIM10 inh, tim10-1 inh, tim23-1 inh, SKKanGAS inh)
Cc1onc(-c2ccccc2Cl)c1C(=O)O/N=C(\N)c1ccc([N+](=O)[O-])o1	TIM10 inh 44, tim10-1 inh 49 | tim10-1 conf inactive | TIM10 conf 44
Cn1c(SCC(=O)N2CCCC2)nc2ccccc21	none
CCOC(=O)c1c(O)c2cc(Cl)ccc2n(CC)c1=O	none (no result: PfHsp90 yeast 2)
CC(=O)Nc1ccc(S(=O)(=O)N2CCSC2c2ccc(Cl)cc2)cc1 (stereo not drawn)	TIM10 inh 40, tim10-1 inh 53 | tim10-1 conf 39 | TIM10 conf inactive
CCOc1ccc(N=Cc2ccccc2O)cc1	none (no result: TIM10 inh, tim10-1 inh, tim23-1 inh, SKKanGAS inh)
Cc1nn(C(=O)c2cccs2)c(N)c1-c1ccccc1	none
C[C@H](CO)N1C[C@H](C)[C@@H](CN(C)S(=O)(=O)c2cn(C)cn2)Oc2ccc(NC(=O)Cc3ccccc3)cc2C1=O	none (no result: SKKanGAS inh)
Cc1ccc(-c2csc3nc[nH]c(=S)c23)cc1	none
CCCC(=O)Nc1ccc(-c2nc3cc(C)ccc3o2)cc1	TIM10 inh 55, tim10-1 inh 44 | tim10-1 conf 32 | TIM10 conf 52
COc1ccc(C(=O)O/N=C(\N)Cc2cccs2)cc1OC	none
CCCCc1ccc(NC(=S)NCc2cccs2)cc1	TIM10 inh 40, tim10-1 inh 46 (no result: PfHsp90 yeast 2) | tim10-1 conf 43 | TIM10 conf 35
COC(=O)C1(Cc2cc(-c3ccc(Cl)cc3)no2)CCN(C(=O)OC(C)(C)C)CC1	TIM10 inh 44, tim10-1 inh 54 | tim10-1 conf 45 | TIM10 conf 40
CCOC(=O)c1c(N2C(=O)CC(Sc3ccccc3C(=O)O)C2=O)sc2c1CCCC2 (stereo not drawn)	TIM10 inh 43.1, tim10-1 inh 53.8 | tim10-1 conf 44.0 | TIM10 conf 40.5
O=C(/C=C/c1cccc(Cl)c1)Nn1c(-c2cccs2)nc2ccccc2c1=O	TIM10 inh 43, tim10-1 inh 45 | tim10-1 conf 36 | TIM10 conf inactive
Cc1cc(C)c(C(=O)/C=C/c2cccc3ccccc23)c(=O)[nH]1	TIM10 inh 41, tim10-1 inh 43 | tim10-1 conf 38 | TIM10 conf inactive
CCOC(=O)C1=C(C)Nc2nc(=S)[nH]n2C1c1ccc(Cl)cc1 (stereo not drawn)	TIM10 inh 48, tim10-1 inh 55 | tim10-1 conf 44 | TIM10 conf inactive
CC(NC(=O)C(NS(=O)(=O)c1cccs1)C(C)C)c1ccc(S(N)(=O)=O)cc1 (stereo not drawn)	none (no result: SKKanGAS inh)
Cc1cccc(Cn2nnc3c2C(=O)c2ccccc2C3=O)c1	TIM10 inh 52, tim10-1 inh 42 | tim10-1 conf inactive | TIM10 conf 33
CCc1cccc2sc(N3CCN(C(=O)c4ccc([N+](=O)[O-])o4)CC3)nc12	TIM10 inh 58, tim10-1 inh 79, SKKanGAS inh 59 | tim10-1 conf 74 | TIM10 conf 89
O=C1NCCCc2c1oc1ccc(O)cc21	none
CCCC(=O)NC(c1ccccc1OC)c1ccc2cccnc2c1O (stereo not drawn)	none
Cc1ccccc1CN1CCN(C2CCC2)CC1CCO (stereo not drawn)	none
O=C(Nc1cccc(NC(=O)c2ccc(Br)o2)c1)c1ccccc1	none
CCOC(=O)c1cnc2ccc(OC)cc2c1Nc1ccc2c(c1)OCCO2	TIM10 inh 42.7, tim10-1 inh 56.3 | tim10-1 conf 48.3 | TIM10 conf inactive
CC(C)CC(=O)NC(=S)NCCc1ccccc1	TIM10 inh 46, tim10-1 inh 47 | tim10-1 conf inactive | TIM10 conf inactive
CCOC(=O)c1ccc(NS(=O)(=O)c2c(C)[nH]c(C)c2C(=O)N2CCCCC2)cc1	none
Cc1ccc(/C=c2\sc3nc(-c4cccs4)nn3c2=O)o1	none
COc1ccc(/C=C2\CCc3ccccc3C2=O)cc1Cn1nc(C)cc1C	TIM10 inh 48.6, tim10-1 inh 45.2 | tim10-1 conf 36.8 | TIM10 conf 40.5
O=C(NC(=S)Nc1ccccc1N1CCCCC1)c1ccccc1	TIM10 inh 60, tim10-1 inh 48 | tim10-1 conf 44 | TIM10 conf 47
O=C(OCN1C(=O)c2ccccc2C1=O)c1cc(S(=O)(=O)N2CCOCC2)ccc1F	none (no result: PfHsp90 yeast 2, SKKanGAS inh)
Cc1ccc(/C=C/C(=O)Nn2cnnc2)cc1	TIM10 inh 42, tim10-1 inh 56 | tim10-1 conf inactive | TIM10 conf 39
COc1cccc(C(=O)NNC(=O)C(=O)Nc2cccc(Cl)c2C)c1	none
Cc1ccc(C2CC2/C(=N/O)c2ccc(F)cc2)cc1 (stereo not drawn)	none
Cc1nc(SCc2nc3ccc(C(=O)c4ccccc4)cc3[nH]2)c2oc3ccccc3c2n1	none (no result: SKKanGAS inh)
C=CCc1cccc(/C=N/NC(=O)CNc2ccccc2OC)c1O	TIM10 inh 97, tim10-1 inh 47 | tim10-1 conf inactive | TIM10 conf 47
COc1ccc(C(=O)Oc2ccc(C(=S)N3CCCC3)cc2)cc1OC	none (no result: PfHsp90 yeast 2)
COc1cc(OC)cc(C(=O)NCC(=O)OCc2ccc(Cl)c(Cl)c2)c1	none (no result: SKKanGAS inh)
CC(C)Cn1c(=S)[nH]c2ccccc2c1=O	none
COc1ccc(C(=O)NC(=S)NCCc2ccccc2)cc1	none
Cc1ccc(S(=O)(=O)NCc2ccco2)cc1C	none
C/C(=N\N=c1/sc2ccccc2n1C)c1ccccn1	TIM10 inh 43, tim10-1 inh 43 | tim10-1 conf 35 | TIM10 conf inactive
CC(C)CN1C(=O)/C(=C/c2cccs2)NC1=S	TIM10 inh 48, tim10-1 inh 43 | tim10-1 conf inactive | TIM10 conf 40
